In PubChem BioAssay (NCATS) one finds Potency data, which are given here for 39 molecules.

Inconclusive results are not listed. Where a call stands in place of a potency, no number is given. The source made the active and inactive calls. Calls come from the whole dose curve; as a rule, active = well fitted curve in the direction sought with a large enough effect; inconclusive = small, poorly fitted or top-dose-only effect, or another doubt; inactive = no such curve, though single readings can be large; an effect the other way counts as inactive or inconclusive.
Note: nearly all actives have a fitted effect of over 70% in size.
Potency is the fitted concentration of half-maximal effect.

Sequence of Furin (Homo sapiens) (P09958 whole entry, looked up): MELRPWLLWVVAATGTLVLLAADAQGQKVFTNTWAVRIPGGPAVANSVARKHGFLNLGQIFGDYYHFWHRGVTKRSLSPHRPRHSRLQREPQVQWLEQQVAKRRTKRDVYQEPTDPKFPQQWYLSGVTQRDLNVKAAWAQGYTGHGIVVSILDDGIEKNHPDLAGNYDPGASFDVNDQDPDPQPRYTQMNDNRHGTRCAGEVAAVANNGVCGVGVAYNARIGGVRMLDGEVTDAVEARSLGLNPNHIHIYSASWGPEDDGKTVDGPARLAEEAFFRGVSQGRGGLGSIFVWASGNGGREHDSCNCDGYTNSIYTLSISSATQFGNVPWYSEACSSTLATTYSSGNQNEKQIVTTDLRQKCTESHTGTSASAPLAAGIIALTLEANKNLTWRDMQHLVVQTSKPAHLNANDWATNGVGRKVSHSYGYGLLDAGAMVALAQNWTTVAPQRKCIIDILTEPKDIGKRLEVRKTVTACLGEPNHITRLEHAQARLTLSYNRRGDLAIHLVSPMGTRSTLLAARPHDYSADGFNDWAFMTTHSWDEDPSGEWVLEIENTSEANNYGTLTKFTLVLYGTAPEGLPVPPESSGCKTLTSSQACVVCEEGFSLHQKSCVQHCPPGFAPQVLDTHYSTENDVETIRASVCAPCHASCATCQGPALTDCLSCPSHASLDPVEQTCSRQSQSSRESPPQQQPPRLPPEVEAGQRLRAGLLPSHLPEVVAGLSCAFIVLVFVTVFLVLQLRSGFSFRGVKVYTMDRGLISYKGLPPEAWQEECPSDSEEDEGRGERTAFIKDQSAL

The first experiment addresses Furin (Homo sapiens) (UniProt P09958). The experiment in a line: Furin counterscreen qHTS for Zika virus inhibitors (AID 1347149). The settings on record: furin enzymatic counterscreen, fluorogenic substrate; series mostly up to 114 µM. The gist of the method:
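Fluorogenic cleavage of BOC-RVRR-AMC (2 microM final, Km ~15 µM) was monitored (ex 340, em 450 nm) at 37C after 15 min RT preincubation of 5 nM furin with compounds in HEPES pH 7.0 buffer with CaCl2 and Triton X-100. Percent inhibition was fitted to a 4-parameter Hill curve.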
Background: The purpose of a counterscreen is to sort out artefacts and off-target activity.
On to `O=C(COc1ccccc1F)Nc1ccccc1C(=O)OCc1cc(=O)n2nc(C3CC3)sc2n1`, for which the Potency entry is “inactive”.

Regarding `CCc1ccc(S(=O)(=O)Nc2cc3c(C(=O)OCc4ccccc4)c(C)oc3c3ccccc23)cc1`, the Potency result is “inactive”.

On to `COc1ccc(-c2cc(=O)c3c(O)cc(O)c(-c4cc(-c5cc(=O)c6c(O)cc(O)cc6o5)ccc4OC)c3o2)cc1`, for which the Potency result was “inactive”.

For `CCOC(=O)c1ccc(NC(=O)c2ccc3c(c2)CCN3S(=O)(=O)c2ccc(Cl)cc2)cc1`, the Potency result was “inactive”.

In the case of `O=C(O)c1cc(-c2ccc(C(F)(F)F)cc2)nc2n[nH]c(-c3ccccc3)c12`, the Potency was 52.7 µM (active).

As to `Cc1ccc2nc(NS(=O)(=O)c3ccc(Cl)cc3)c(Nc3ccc(C(=O)O)cc3)nc2c1`, the Potency entry is “inactive”.

As to `CCOc1ccccc1NC(=O)c1ccc2oc(=O)c(S(=O)(=O)c3ccc(F)cc3)cc2c1`, the Potency result is “inactive”.

On to `Cc1csc2nc(COC(=O)c3ccc(NC(=O)c4ccccc4Br)cc3)cc(=O)n12`, for which the Potency is 59.1 µM (active).

Regarding `COC(=O)c1ccc([C@H]2Nc3ccc(S(=O)(=O)Nc4ccc(C)cc4)cc3[C@H]3C=CC[C@H]32)cc1`, the Potency result was “inactive”.

Turning to `O=c1oc2ccccc2cc1-c1nnc(Nc2ccc(Cl)cc2Cl)s1`, the Potency entry is “inactive”.

In the case of `O=c1oc2cc(O)ccc2cc1-c1nc(-c2ccc(Cl)c(Cl)c2)cs1`, the Potency entry is “inactive”.

`COc1cc(C2Nc3ccccc3-c3nnc(SCc4ccc(Cl)cc4)nc3O2)ccc1OCC(=O)O` (stereo not drawn): the Potency result was “inactive”.

Take `O=C(O)c1cc(-n2c(/C=C\c3ccc(F)cc3)nc3ccccc3c2=O)ccc1Cl`: the Potency entry was “inactive”.

In the case of `COC(=O)C1=C(c2ccccc2)c2ccccc2S(=O)(=O)N1CC(=O)Nc1ccccc1C(F)(F)F`, the Potency result is “inactive”.

With `COC(=O)c1ccccc1NC(=O)CSc1nc(-c2ccccc2)cc(C(F)(F)F)n1`, the Potency entry was “inactive”.

In the case of `O=C(O)CSc1nc2ccc(NC(=O)COc3ccc(Cl)cc3)cc2s1`, the Potency result is “inactive”.

Turning to `COc1ccc(S(=O)(=O)c2c(Nc3c(C)cccc3C)sc(C(=O)c3ccc4c(c3)OCO4)c2N)cc1`, the Potency is 23.5 µM (active).

As to `CCOC(=O)c1ccc(Nc2nc3ccccc3nc2NS(=O)(=O)c2ccc(Cl)cc2)cc1`, the Potency result was “inactive”.

Consider `O=C(O)CCc1ccc(-c2ccc(Cl)cc2)n1-c1cccc(C(F)(F)F)c1`, for which the Potency entry was “inactive”.

For `O=C(/C=C/c1ccc(C(F)(F)F)cc1)OC(C(=O)NC1CC1)c1ccccc1` (stereo not drawn), the Potency result is “inactive”.

As to `Cc1ccc(-c2nnc(Nc3ccc(O)cc3)c3ccccc23)cc1S(=O)(=O)NCc1nc2ccccc2[nH]1`, the Potency result is “inactive”.

On to `O=C(Nc1cccc(C(=O)OCc2cc(=O)n3nc(C4CC4)sc3n2)c1)c1cccc(F)c1`, for which the Potency was 41.8 µM (active).

`O=C(OCC#CCSc1nnc(-c2cccc3ccccc23)o1)c1sc(Cl)c(Cl)c1Cl`: the Potency is 14.8 µM (active).

In the case of `Cc1csc2nc(COC(=O)c3ccccc3NC(=O)c3ccc(C(C)(C)C)cc3)cc(=O)n12`, the Potency is 37.3 µM (active).

In the case of `O=S(=O)(Nc1ccc(Cl)cc1)c1ccc(NS(=O)(=O)c2ccc3c(c2)OCCO3)cc1`, the Potency entry was “inactive”.

Consider `CC(C)(C)c1ccc(S(=O)(=O)Nc2ccc(O)c(Sc3nc4ccccc4s3)c2)cc1`, for which the Potency entry was “inactive”.

As to `COC(=O)c1c(NC(=O)c2cc3nc(-c4ccc(Br)cc4)cc(C(F)(F)F)n3n2)sc2c1CCCC2`, the Potency result is “inactive”.

With `O=C(O)c1ccc(NC(=O)c2cn(-c3ccccc3)nc2-c2ccc(Br)cc2)cc1`, the Potency result was “inactive”.

Consider `O=C(CNc1nnc(-c2ccc([S+](=O)([O-])N3CCCC3)cc2)n1-c1ccccc1)Nc1ccc(C(=O)O)cc1`, for which the Potency entry is “inactive”.

With `Cc1c(Cl)cccc1NS(=O)(=O)c1ccc(NS(=O)(=O)c2ccc3c(c2)OCCO3)cc1`, the Potency result is “inactive”.

Consider `CC(C)c1nn2c(=O)cc(COC(=O)c3ccc(NC(=O)c4cccs4)cc3)nc2s1`, for which the Potency entry is “inactive”.

Regarding `CC(NC(=O)C1CCN(S(=O)(=O)c2ccc3nc4c(c(C(=O)O)c3c2)CCCC4)CC1)c1ccccc1` (stereo not drawn), the Potency entry was “inactive”.

Consider `O=C(CNC(=O)c1ccccc1)OC(C(=O)Nc1cc(C(F)(F)F)ccc1Cl)c1ccccc1` (stereo not drawn), for which the Potency entry was “inactive”.

In the case of `COC(=O)c1ccc(C(=O)Nc2ccc(-c3nc4cc(NC(=O)c5ccc(C(=O)OC)cc5)ccc4o3)cc2)cc1`, the Potency result was “inactive”.

For the molecule `CCCc1nn2c(=O)cc(COC(=O)c3ccccc3NC(=O)c3ccc(Cl)cc3)nc2s1`, the Potency was 41.8 µM (active).

As to `O=C(Nc1ccc(C(=O)OCc2cc(=O)n3c4c(sc3n2)CCCC4)cc1)c1cccc(F)c1`, the Potency is 46.9 µM (active).

For `O=C(O)Cn1nnc(-c2ccc(OCc3cccc(C(F)(F)F)c3)cc2)n1`, the Potency entry is “inactive”.

Turning to `O=c1oc2ccc3ccccc3c2cc1-c1nnc(Nc2ccc(Cl)cc2Cl)s1`, the Potency result was “inactive”.

In the case of `Cc1ccc(NC(=O)CSc2ncccc2C(=O)Oc2ccccc2Cl)cc1Cl`, the Potency entry was “inactive”.

Tested on in a further experiment: not listed separately
In words: Confirmatory screen GU Rhodamine qHTS for Zika virus inhibitors qHTS (AID 1347157). The following applies: purified enzyme assay, Rhodamine110 substrate fluorescence, 15 min; series mostly up to 114 µM. The gist of the method: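 Unlinked NS2B/NS3, 25 nM; Rhod110 peptide, 1.5 microM; compounds, up to 114 microM. Reaction run 15 min at RT in 10 mM Tris-HCl pH 8.0, 0.01% Tween 20; kinetic fluorescence change fitted with a 4-parameter Hill model.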
For orientation: Quantitative high-throughput screening tests each substance at several concentrations.
Regarding `O=C(COc1ccccc1F)Nc1ccccc1C(=O)OCc1cc(=O)n2nc(C3CC3)sc2n1`, the Potency entry was “inactive”.

Consider `CCc1ccc(S(=O)(=O)Nc2cc3c(C(=O)OCc4ccccc4)c(C)oc3c3ccccc23)cc1`, for which the Potency entry was “inactive”.

As for `COc1ccc(-c2cc(=O)c3c(O)cc(O)c(-c4cc(-c5cc(=O)c6c(O)cc(O)cc6o5)ccc4OC)c3o2)cc1`, the Potency was 25.1 µM (active).

For the molecule `CCOC(=O)c1ccc(NC(=O)c2ccc3c(c2)CCN3S(=O)(=O)c2ccc(Cl)cc2)cc1`, the Potency entry was “inactive”.

As for `O=C(O)c1cc(-c2ccc(C(F)(F)F)cc2)nc2n[nH]c(-c3ccccc3)c12`, the Potency is 63.1 µM (active).

For the molecule `Cc1ccc2nc(NS(=O)(=O)c3ccc(Cl)cc3)c(Nc3ccc(C(=O)O)cc3)nc2c1`, the Potency was 3.55 µM (active).

With `CCOc1ccccc1NC(=O)c1ccc2oc(=O)c(S(=O)(=O)c3ccc(F)cc3)cc2c1`, the Potency result is “inactive”.

Take `Cc1csc2nc(COC(=O)c3ccc(NC(=O)c4ccccc4Br)cc3)cc(=O)n12`: the Potency entry is “inactive”.

As to `COC(=O)c1ccc([C@H]2Nc3ccc(S(=O)(=O)Nc4ccc(C)cc4)cc3[C@H]3C=CC[C@H]32)cc1`, the Potency is 25.1 µM (active).

`O=c1oc2ccccc2cc1-c1nnc(Nc2ccc(Cl)cc2Cl)s1`: the Potency is 31.6 µM (active).

On to `O=c1oc2cc(O)ccc2cc1-c1nc(-c2ccc(Cl)c(Cl)c2)cs1`, for which the Potency is 11.2 µM (active).

Take `COc1cc(C2Nc3ccccc3-c3nnc(SCc4ccc(Cl)cc4)nc3O2)ccc1OCC(=O)O` (stereo not drawn): the Potency was 28.2 µM (active).

For the molecule `O=C(O)c1cc(-n2c(/C=C\c3ccc(F)cc3)nc3ccccc3c2=O)ccc1Cl`, the Potency is 39.8 µM (active).

For the molecule `COC(=O)C1=C(c2ccccc2)c2ccccc2S(=O)(=O)N1CC(=O)Nc1ccccc1C(F)(F)F`, the Potency entry is “inactive”.

Turning to `COC(=O)c1ccccc1NC(=O)CSc1nc(-c2ccccc2)cc(C(F)(F)F)n1`, the Potency entry was “inactive”.

For `O=C(O)CSc1nc2ccc(NC(=O)COc3ccc(Cl)cc3)cc2s1`, the Potency is 31.6 µM (active).

Take `COc1ccc(S(=O)(=O)c2c(Nc3c(C)cccc3C)sc(C(=O)c3ccc4c(c3)OCO4)c2N)cc1`: the Potency result is “inactive”.

With `CCOC(=O)c1ccc(Nc2nc3ccccc3nc2NS(=O)(=O)c2ccc(Cl)cc2)cc1`, the Potency is 3.16 µM (active).

For `O=C(O)CCc1ccc(-c2ccc(Cl)cc2)n1-c1cccc(C(F)(F)F)c1`, the Potency is 7.08 µM (active).

For the molecule `O=C(/C=C/c1ccc(C(F)(F)F)cc1)OC(C(=O)NC1CC1)c1ccccc1` (stereo not drawn), the Potency entry was “inactive”.

For the molecule `Cc1ccc(-c2nnc(Nc3ccc(O)cc3)c3ccccc23)cc1S(=O)(=O)NCc1nc2ccccc2[nH]1`, the Potency entry is “inactive”.

Consider `O=C(Nc1cccc(C(=O)OCc2cc(=O)n3nc(C4CC4)sc3n2)c1)c1cccc(F)c1`, for which the Potency was 50.1 µM (active).

Regarding `O=C(OCC#CCSc1nnc(-c2cccc3ccccc23)o1)c1sc(Cl)c(Cl)c1Cl`, the Potency entry was “inactive”.

Consider `Cc1csc2nc(COC(=O)c3ccccc3NC(=O)c3ccc(C(C)(C)C)cc3)cc(=O)n12`, for which the Potency entry is “inactive”.

Take `O=S(=O)(Nc1ccc(Cl)cc1)c1ccc(NS(=O)(=O)c2ccc3c(c2)OCCO3)cc1`: the Potency is 44.7 µM (active).

As to `CC(C)(C)c1ccc(S(=O)(=O)Nc2ccc(O)c(Sc3nc4ccccc4s3)c2)cc1`, the Potency is 35.5 µM (active).

Consider `COC(=O)c1c(NC(=O)c2cc3nc(-c4ccc(Br)cc4)cc(C(F)(F)F)n3n2)sc2c1CCCC2`, for which the Potency entry is “inactive”.

For `O=C(O)c1ccc(NC(=O)c2cn(-c3ccccc3)nc2-c2ccc(Br)cc2)cc1`, the Potency was 8.91 µM (active).

In the case of `O=C(CNc1nnc(-c2ccc([S+](=O)([O-])N3CCCC3)cc2)n1-c1ccccc1)Nc1ccc(C(=O)O)cc1`, the Potency entry is “inactive”.

Regarding `Cc1c(Cl)cccc1NS(=O)(=O)c1ccc(NS(=O)(=O)c2ccc3c(c2)OCCO3)cc1`, the Potency is 44.7 µM (active).

Consider `CC(C)c1nn2c(=O)cc(COC(=O)c3ccc(NC(=O)c4cccs4)cc3)nc2s1`, for which the Potency entry is “inactive”.

For the molecule `CC(NC(=O)C1CCN(S(=O)(=O)c2ccc3nc4c(c(C(=O)O)c3c2)CCCC4)CC1)c1ccccc1` (stereo not drawn), the Potency result was “inactive”.

For `O=C(CNC(=O)c1ccccc1)OC(C(=O)Nc1cc(C(F)(F)F)ccc1Cl)c1ccccc1` (stereo not drawn), the Potency result is “inactive”.

As for `COC(=O)c1ccc(C(=O)Nc2ccc(-c3nc4cc(NC(=O)c5ccc(C(=O)OC)cc5)ccc4o3)cc2)cc1`, the Potency entry is “inactive”.

For the molecule `CCCc1nn2c(=O)cc(COC(=O)c3ccccc3NC(=O)c3ccc(Cl)cc3)nc2s1`, the Potency result was “inactive”.

For `O=C(Nc1ccc(C(=O)OCc2cc(=O)n3c4c(sc3n2)CCCC4)cc1)c1cccc(F)c1`, the Potency result was “inactive”.

Turning to `O=C(O)Cn1nnc(-c2ccc(OCc3cccc(C(F)(F)F)c3)cc2)n1`, the Potency is 25.1 µM (active).

For the molecule `O=c1oc2ccc3ccccc3c2cc1-c1nnc(Nc2ccc(Cl)cc2Cl)s1`, the Potency entry was “inactive”.

Regarding `Cc1ccc(NC(=O)CSc2ncccc2C(=O)Oc2ccccc2Cl)cc1Cl`, the Potency result is “inactive”.
